Laboratory results from PubChem BioAssay (NCI).
Compounds without any hit were thinned out: in the full panel of roughly 83,000, 20% have a hit.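 Testing used 96-well plates and a 48-hour single-concentration exposure. Example: -40 means 40% of the starting cells died.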 The source made the active and inactive calls. Rule for the calls: active = growth percent below 10; inactive = the rest.

What follows are compounds tested on HL-60(TB) leukemia (assay: NCI-60 one-dose screen, 48 h (100 = growth as untreated, 0 = no growth, -100 = all killed)). Details: 10 µM unless noted.

`Cc1ccc(C(NC(=O)c2ccccc2)c2ccc3cccnc3c2O)cc1` (configuration not stated) was tested. Which growth did it give?
Its growth is -21% (active).

Which growth does the source give for `COc1ccc2c(c1)CC/C(=C\c1ccc(OCC(=O)Nc3nc4ccccc4s3)cc1)C2=O` here?
Its growth is 87.6% (inactive).

`CSc1nc(NCCO)c(C#N)c(-c2cccc([N+](=O)[O-])c2)n1` was tested. Which growth did it give?
Its growth is 104% (inactive).

With `Cc1cc(-c2ccc(N=Nc3c(S(=O)(=O)O)cc4cc(S(=O)(=O)O)cc(O)c4c3O)c(C)c2)ccc1N=Nc1c(S(=O)(=O)O)cc2cc(S(=O)(=O)O)cc(O)c2c1O` as the compound, how does the growth read?
Its growth is 119% (inactive).

Which growth does the source give for `Cc1cc(O)c(C2=NN(c3ccc(S(N)(=O)=O)cc3)C(c3ccccc3O)C2)cc1Cl` (configuration not stated) here?
Its growth is -35.4% (active).

`CCN(CC)c1ccc(/C=N/NC(=O)c2ccc(Nc3ccnc(C(F)(F)F)c3)cc2)c(O)c1` was tested. Which growth did it give?
The growth was 53.2% (inactive).

With `CC(=O)O[C@H]1[C@H](CC#CC#CC[C@@H]2C[C@]3(C)[C@H]4CC=C5[C@H]6[C@@H](C)[C@H](C)CC[C@]6(C(=O)NCCCCCCCCN)CC[C@@]5(C)[C@]4(C)CC[C@H]3C(C)(C)[C@H]2OC(C)=O)C[C@]2(C)[C@H]3CC=C4[C@H]5[C@@H](C)[C@H](C)CC[C@]5(C(=O)NCCCCCCCCN)CC[C@@]4(C)[C@]3(C)CC[C@H]2C1(C)C` as the compound, how does the growth read?
The growth was 104% (inactive).

Which growth does the source give for `C/C(=N\Nc1ccc(Cl)cn1)c1ccccn1` here?
Its growth is -27.4% (active).

With `O=C(Nc1ccccc1C(=O)N/N=C(\c1ccccc1)c1ccccn1)c1ccccc1` as the compound, how does the growth read?
The growth was -24.1% (active).

For `CC(C)c1ncc(CO)n1Cc1c(Cl)cccc1Cl`, which growth is on record?
The growth was 98.7% (inactive).

How did the growth turn out when `CCOC(=O)C1=C(N)Oc2c(sc3c(C)cccc23)C1c1ccc(F)cc1` (configuration not stated) was run?
The growth was -39.3% (active).

How did the growth turn out when `Cc1ccc(C)c(/C=C2\CN(C(=O)OC(C)(C)C)C/C(=C\c3cc(C)ccc3C)C2=O)c1` was run?
The growth was 10.7% (inactive).

How did the growth turn out when `CCCCC[C@H]1C/C=C2/C(=O)C(Cl)=C[C@@H]2C/C=C\CCCC(=O)O[C@@H](CCCCC)C/C=C2/C(=O)C(Cl)=C[C@@H]2C/C=C\CCCC(=O)O1` was run?
Its growth is -19.1% (active).

With `COc1ccc(-c2c(N)n[nH]c2-c2ccc(Cl)cc2O)cc1OC` as the compound, how does the growth read?
Its growth is 91.9% (inactive).

With `N#C/C(=C\c1ccc(C(F)(F)F)cc1)c1cc2ccccc2[nH]1` as the compound, how does the growth read?
The growth was 89.3% (inactive).

With `c1ccc(-c2nc(Nc3ccc(-c4nc5ccccc5[nH]4)cc3)nc(N3CCOCC3)n2)cc1` as the compound, how does the growth read?
Its growth is -32.7% (active).

With `O=C1c2ccccc2-c2ccccc2C1(Cl)Cl` as the compound, how does the growth read?
The growth was -39.6% (active).

`CC(C)(C)CC(C)(C)c1ccc(OCCOCC[N+](C)(C)Cc2ccccc2)cc1` was tested. Which growth did it give?
Its growth is -63.5% (active).

How did the growth turn out when `Fc1ccc2c(c1)c(-c1nc(-c3c[nH]c4ncccc34)cs1)cn2CCCN1CCOCC1` was run?
Its growth is 21.9% (inactive).

For `Cc1ccc(Sc2ccccc2N)cc1`, which growth is on record?
Its growth is 115% (inactive).

`Cc1ccccc1OCC(O)COc1ccccc1C` was tested. Which growth did it give?
The growth was 128% (inactive).

`Clc1ccc(/C=C/c2ccccn2)cc1` was tested. Which growth did it give?
The growth was 99.4% (inactive).

Which growth does the source give for `Nc1ccc2c(c1)C(=O)NC2=O` here?
The growth was 71.1% (inactive).

For `C=C(CN1CCN(c2cccc(C(F)(F)F)n2)CC1)c1ccc(C(=O)Nc2ccccc2N)cc1`, which growth is on record?
The growth was -27.4% (active).

Which growth does the source give for `O=C1NC(=O)C2C(=O)NC(=O)C1C21CCc2ccccc21` (configuration not stated) here?
Its growth is 117% (inactive).

Which growth does the source give for `COc1cc(C2CC(c3ccc(Cl)cc3)=NN2C=O)ccc1Oc1ccnc2cc(Cl)ccc12` (configuration not stated) here?
The growth was 85.9% (inactive).

With `CCOC(=O)c1sc(N)nc1-c1ccccc1` as the compound, how does the growth read?
The growth was 98.3% (inactive).

How did the growth turn out when `CC(C)CCSc1nc(Nc2ccccc2)c(C#N)c(-c2ccc(F)cc2)n1` was run?
Its growth is 59.6% (inactive).

How did the growth turn out when `CCC(CC)NCCCCCNc1cc(OC)cc2cccnc12` was run?
The growth was 110% (inactive).

How did the growth turn out when `CCC(=O)N1C/C(=C/c2ccc(Br)cc2)C(=O)/C(=C/c2ccc(Br)cc2)C1` was run?
Its growth is -26.2% (active).

How did the growth turn out when `FC(F)(F)c1ccc(-c2cnc(Cl)nc2NCc2cc(C(F)(F)F)cc(C(F)(F)F)c2)cc1` was run?
Its growth is 5.98% (active).

Which growth does the source give for `OC(c1cccc(C(F)(F)F)c1)c1cnccc1NC1CCCCCC1` (configuration not stated) here?
Its growth is -30.7% (active).

With `FC(F)(F)c1cn(CCN2CCOCC2)c2ncnc(Cl)c12` as the compound, how does the growth read?
The growth was -68.6% (active).

How did the growth turn out when `COc1ccc(Cl)cc1NC(=O)c1cc2c([nH]1)-c1nc(N)sc1CCC2` was run?
Its growth is 56.9% (inactive).

`CC(=O)NC(CCC(=O)c1ccccc1)C(=O)O` (configuration not stated) was tested. Which growth did it give?
Its growth is 75.9% (inactive).

For `COc1cc(C2CC(c3ccc(C)cc3)=NN2C(C)=O)ccc1Oc1ccnc2cc(Cl)ccc12` (configuration not stated), which growth is on record?
The growth was 100% (inactive).

`CC1=CC(=O)c2cccc(NC3=NCCO3)c21` was tested. Which growth did it give?
Its growth is 100% (inactive).
